Consider 40 molecules from PubChem BioAssay (EPA / NIEHS).

Each structure is given as a SMILES string. Records with an inconclusive call do not appear. Calls of active or inactive are those of the source. Rule for the calls: active = hit-call score of the fitted dose curve at least 0.9, where 1 is the maximum; inconclusive = response in the unintended direction; inactive = score below 0.9.

Sequence of human RAR-related Orphan Receptor gamma (RORg), RORC (gene 6097) (P51449 whole entry, looked up): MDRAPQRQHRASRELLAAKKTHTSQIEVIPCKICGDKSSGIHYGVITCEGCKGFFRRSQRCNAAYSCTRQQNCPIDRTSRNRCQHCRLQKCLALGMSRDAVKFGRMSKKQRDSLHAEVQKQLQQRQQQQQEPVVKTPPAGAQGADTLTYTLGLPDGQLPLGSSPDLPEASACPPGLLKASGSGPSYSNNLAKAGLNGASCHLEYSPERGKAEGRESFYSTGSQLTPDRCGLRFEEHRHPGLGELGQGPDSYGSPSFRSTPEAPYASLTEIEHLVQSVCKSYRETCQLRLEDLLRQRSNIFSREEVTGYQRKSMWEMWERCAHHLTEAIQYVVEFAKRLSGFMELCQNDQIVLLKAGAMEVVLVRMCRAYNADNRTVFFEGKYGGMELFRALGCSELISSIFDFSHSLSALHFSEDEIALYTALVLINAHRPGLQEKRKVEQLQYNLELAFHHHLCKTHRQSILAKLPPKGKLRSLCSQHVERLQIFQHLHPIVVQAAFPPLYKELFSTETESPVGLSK

In this experiment the target is human RAR-related Orphan Receptor gamma (RORg), RORC (gene 6097) (UniProt P51449). Description: ATG_RORg_TRANS: Attagene TRANS-FACTORIAL HepG2 Assay for human RAR-related Orphan Receptor gamma (RORg) (AID 2283011). As for the experimental part:
ATG_TRANS is a cell-based, multiplexed-readout assay that uses HepG2, a human liver cell line, with measurements taken at 24 hours after chemical dosing in a 24-well plate.ATG_RORg_TRANS is one of 30 assay component(s) measured or calculated from the ATG_TRANS assay. It is designed to make measurements of mRNA induction, a form of inducible reporter, as detected with fluorescence intensity signals by Reverse transcription polymerase chain reaction (RT-PCR) and Capillary electrophoresis technology.Data from the assay component ATG_RORg_TRANS was analyzed into 1 assay endpoint. This assay endpoint, ATG_RORg_TRANS, was analyzed in the positive analysis fitting direction relative to DMSO as the negative control and baseline of activity. Using a type of inducible reporter, measures of mRNA for gain-of-signal activity can be used to understand the reporter gene at the transcription factor-level as they relate to the gene RORC. Furthermore, this assay endpoint can be referred to as a primary readout, because this assay has produced multiple assay endpoints where this one serves a reporter gene function. To generalize the intended target to other relatable targets, this assay endpoint is annotated to the nuclear receptor intended target family, where the subfamily is orphan.
Human liver HepG2 cells are transiently transfected with multiple reporter transcription units (MRTUs) in 6-well plates using FuGene 6 reagent (Roche; 3 ml FuGene/1 mg DNA). The MRTU constructs are regulated by a cis-regulating element (promoter). […] A major difference between the CIS and TRANS system is that in CIS activities of endogenous TFs are measured, whereas the TRANS assay evaluates changes in activities of exogenous, chimeric NR-Gal4 proteins. […] At the end of 24 hour incubation, total RNA was isolated using TriZol reagent (Invitrogen). The isolated RNA is then reverse-transcribed using oligo(dT) primer and Mo-MLV reverse transcriptase (Invitrogen) with DNAse I (Ambion) treatment for 30 min. The one-tenth of the produced cDNA was amplified by PCR using Taq DNA polymerase (Invitrogen) and two reporter sequence-specific primers. The PCR products were fluorescently labeled by primer extension with 6-arboxyfluorescein (6-FAM) 5'-labeled reporter sequence-specific primer (2 min at 95 C, 20 s at 68 C and 10 min at 72 C) and these products were digested with 5U of HpaI (New England Biolabs) for 2h at 37 C. The fragments were purified using Qiaquick PCR columns (Qiagen), analyzed on an ABI 3130xL genetic analyzer (Applied Biosystems) with peak positions identified by using a set of X-rhodamine (ROX)-labeled MapMarker1000 molecular weight standards (BioVentures). The raw capillary electrophoresis data was processed using Attagraph software (Attagene).
In the case of `CCOC(C)=O`, the outcome was inactive.
As for `CCc1cccc(CC)c1NC(=O)C(=O)O`, the entry is “inactive”.
The value for `Brc1ccc(Oc2ccc(Br)cc2Br)cc1` was “inactive”.
With `NCc1cccc(CN)c1`, the molecule was called inactive.
Take `O=C(F)C(F)(F)C(F)(F)C(F)(F)C(=O)F`: the result was inactive.
The value for `CC(C)c1c(C(=O)Nc2ccccc2)c(-c2ccccc2)c(-c2ccc(F)cc2)n1CC[C@@H](O)C[C@@H](O)CC(=O)O` was “inactive”; that for `COc1cccc(O)c1` was “inactive”.
Consider `O=C(O)C(F)(F)OC(F)(F)C(F)(F)OC(F)(F)C(F)(F)OC(F)(F)C(F)(F)C(F)(F)C(F)(F)F`, for which the molecule was classed as inactive.
As for `O=C(O)CCC(F)(F)C(F)(F)C(F)(F)C(F)(F)C(F)(F)C(F)(F)F`, the entry is “inactive”; as for `CCCCc1ccc2ccccc2c1S(=O)(=O)O`, “inactive”; as for `CCC(=O)O`, “inactive”.
The value for `C/C=C/C(=O)C1=C(C)CCCC1(C)C` was “inactive”; that for `C=Cc1ccc(O)c(OC)c1` was “inactive”; that for `c1cc2cccc3c4cccc5cccc(c(c1)c23)c54` was “inactive”.
The value for `CCCCCc1ccc(O)cc1` was “inactive”; that for `CC(O)COc1ccccc1` (stereo not given) was “inactive”; that for `CC=O` was “inactive”.
`C=CC(C)(CCC=C(C)C)OC(C)=O` (stereo not given): the outcome was inactive.
The value for `CCCCCCCC(OC)OC` was “inactive”; that for `CN(Cc1cnc2nc(N)nc(N)c2n1)c1ccc(C(=O)N[C@@H](CCC(=O)O)C(=O)O)cc1` was “inactive”.
Take `C=CC(=O)OCCN(CC)CC`: the call was inactive.
On to `FC(F)(F)N1C(F)(F)C(F)(F)OC(F)(F)C1(F)F`, for which the molecule was called inactive.
As for `CCCCCCCCCCCC`, the entry is “inactive”; as for `CCCCCCCCCCCCCCCCCC[N+](C)(C)Cc1ccccc1`, “inactive”; as for `CCCCC=O`, “inactive”.
`C[C@]12CC[C@@H]3c4ccc(O)cc4CC[C@H]3[C@@H]1CC[C@@H]2OC(=O)CCC1CCCC1`: the outcome was inactive.
As for `O=C1NS(=O)(=O)c2ccccc21`, the entry is “inactive”; as for `NCCN`, “inactive”.
As for `CCC(C)c1ccccc1O` (stereo not given), the entry is “inactive”; as for `C=CC(=C)CC/C=C(\C)CCC=C(C)C`, “inactive”.
The value for `CC(C)(O)C(=O)c1ccccc1` was “inactive”; that for `Cc1ccc2ccc3ccc(C)cc3c2c1` was “inactive”; that for `O=P(O)(O)CCC(F)(F)C(F)(F)C(F)(F)C(F)(F)C(F)(F)C(F)(F)F` was “inactive”.
For `CCCCCCCCC1CCC(=O)O1` (stereo not given), the molecule was called inactive.
As for `CCOCCOCC`, the entry is “inactive”.
The value for `Nc1ccn([C@@H]2O[C@H](CO)[C@@H](O)C2O)c(=O)n1` (stereo not given in full) was “inactive”; that for `Cc1ccccc1OCC(=O)O` was “inactive”; that for `Oc1cc2ccccc2cc1O` was “inactive”.
Turning to `c1ccc2c(c1)CCC2`, the outcome was inactive.
The value for `Cc1ccc(C)c(S(=O)(=O)O)c1` was “inactive”.
